Data on 10 molecules can be found in PubChem BioAssay (Tox21).

Assay [1] is described as follows: A CellTox Green Cytotoxicity Assay to monitor cytotoxicity in HEK293 cells - 40 hour (AID 1224871). Further: nearly all actives have a fitted effect of over 45% in size. Further: potency means the concentration at half of the fitted maximal effect. The method in brief:
(§1)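 Fluorescence from a DNA-binding dye excluded by viable cells was measured repeatedly in the same HEK293 wells (600 cells/well) during continuous compound exposure at 37 C. Each assay gives one read point: 0, 8, 16, 24, 32 or 40 h.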

Assay [2] can be described thus: qHTS RealTime-Glo MT Cell Viability Assay in HEK293 cells - 16 hour (AID 1224872). Further: nearly all actives have a fitted effect of over 50% in size. Further: potency means the concentration at half of the fitted maximal effect. The method in brief: (§2)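 HEK293 cells seeded with NanoLuc/prosubstrate reagent, rested 5 h at 37 C, then dosed and kept at 37 C up to 40 h. Nonlytic real-time luminescence from viable cells read at 0, 8, 16, 24, 32 and 40 h.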
(In general: In qHTS, concentration-response curves come from the screen itself.)

The nature of assay [3]: qHTS RealTime-Glo MT Cell Viability Assay in HEK293 cells - 40 hour (AID 1224874). Further: nearly all actives have a fitted effect of over 50% in size. As to conditions: RealTime-Glo luminescence; max response: active compounds read low. In outline: (§3)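 Luminescence, which tracks viable cell number through reduction of the prosubstrate to a NanoLuc substrate, was read over continuous 37 C culture. Cells (600/well) were premixed with reagent and rested 5 h before 23 nL of compound in DMSO was pinned.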

Assay [4] can be described thus: A CellTox Green Cytotoxicity Assay to monitor cytotoxicity in HEK293 cells - 24 hour (AID 1224875). Further: nearly all actives have a fitted effect of over 45% in size. Further: potency means the concentration at half of the fitted maximal effect. The method in brief: as §1
The nature of assay [5]: A CellTox Green Cytotoxicity Assay to monitor cytotoxicity in HepG2 cells - 16 hour (AID 1224876). Further: nearly all actives have a fitted effect of over 45% in size. Further: potency means the concentration at half of the fitted maximal effect. The method in brief: (§4)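 Real-time cytotoxicity: fluorescence of a cell-impermeant cyanine dye binding DNA of dead HepG2 cells, measured repeatedly (0–40 h) during compound exposure at 37 C. Cells seeded 600/well with reagent, dosed after 5 h.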
The nature of assay [6]: qHTS RealTime-Glo MT Cell Viability Assay in HepG2 cells - 32 hour (AID 1224877). Further: nearly all actives have a fitted effect of over 55% in size. The method in brief:
(§5)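 HepG2 cells (600/well) were dispensed with RealTime-Glo reagents, incubated 5 h at 37 °C, then treated with compounds in DMSO for up to 40 h. Nonlytic NanoLuc luminescence reflecting viable cells was read at each stated time point.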

The nature of assay [7]: A CellTox Green Cytotoxicity Assay to monitor cytotoxicity in HepG2 cells - 24 hour (AID 1224878). Further: nearly all actives have a fitted effect of over 45% in size. Further: potency means the concentration at half of the fitted maximal effect. In outline:
as §4

The nature of assay [8]: A CellTox Green Cytotoxicity Assay to monitor cytotoxicity in HepG2 cells - 40 hour (AID 1224879). Further: nearly all actives have a fitted effect of over 40% in size. Further: potency means the concentration at half of the fitted maximal effect. The method in brief:
as §4

Assay [9] is described as follows: qHTS RealTime-Glo MT Cell Viability Assay in HEK293 cells - 0 hour (AID 1224880). The method in brief: as §3
Assay [10] in a line: A CellTox Green Cytotoxicity Assay to monitor cytotoxicity in HepG2 cells - 0 hour (AID 1224882). Further: nearly all actives have a fitted effect of over 35% in size. In outline: as §4
Assay [11] can be described thus: A CellTox Green Cytotoxicity Assay to monitor cytotoxicity in HepG2 cells - 32 hour (AID 1224883). Further: nearly all actives have a fitted effect of over 50% in size. Further: potency means the concentration at half of the fitted maximal effect. The method in brief: as §4
Assay [12] is described as follows: A CellTox Green Cytotoxicity Assay to monitor cytotoxicity in HEK293 cells - 8 hour (AID 1224884). Further: nearly all actives have a fitted effect of over 35% in size. Further: potency means the concentration at half of the fitted maximal effect. In outline: as §1
Assay [13] is described as follows: qHTS RealTime-Glo MT Cell Viability Assay in HepG2 cells - 16 hour (AID 1224885). Further: nearly all actives have a fitted effect of over 50% in size. Further: potency means the concentration at half of the fitted maximal effect. The method in brief:
as §5

Assay [14] in a line: qHTS RealTime-Glo MT Cell Viability Assay in HEK293 cells - 24 hour (AID 1224886). Further: nearly all actives have a fitted effect of over 50% in size. Further: potency means the concentration at half of the fitted maximal effect. The method in brief:
as §2

The nature of assay [15]: qHTS RealTime-Glo MT Cell Viability Assay in HEK293 cells - 8 hour (AID 1224887). Further: nearly all actives have a fitted effect of over 50% in size. Further: potency means the concentration at half of the fitted maximal effect. The method in brief: as §3
Assay [16] in a line: A CellTox Green Cytotoxicity Assay to monitor cytotoxicity in HEK293 cells - 16 hour (AID 1224888). Further: nearly all actives have a fitted effect of over 35% in size. Further: potency means the concentration at half of the fitted maximal effect. In outline:
as §1

Assay [17] in a line: qHTS RealTime-Glo MT Cell Viability Assay in HepG2 cells - 0 hour (AID 1224889). Further: nearly all actives have a fitted effect of over 50% in size. In outline: as §5
Assay [18] in a line: A CellTox Green Cytotoxicity Assay to monitor cytotoxicity in HepG2 cells - 8 hour (AID 1224890). Further: nearly all actives have a fitted effect of over 45% in size. Further: potency means the concentration at half of the fitted maximal effect. The method in brief: as §4
Assay [19] in a line: qHTS RealTime-Glo MT Cell Viability Assay in HepG2 cells - 8 hour (AID 1224873). Further: nearly all actives have a fitted effect of over 55% in size. In outline: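 HepG2 cells (600/well) mixed with RealTime-Glo MT reagent, settled 5 h at 37 C/5% CO2 before compound addition. Nonlytic NanoLuc luminescence from viable-cell prosubstrate reduction read repeatedly during 40 h treatment at 37 C.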
Assay [20] is described as follows: A CellTox Green Cytotoxicity Assay to monitor cytotoxicity in HEK293 cells - 32 hour (AID 1224881). Further: nearly all actives have a fitted effect of over 40% in size. Further: potency means the concentration at half of the fitted maximal effect. The method in brief:
as §1

Values without a mark were called inactive. Results filed as inconclusive are left out. Activity calls are given as the source filed them. The call rests on the fitted dose curve; in most records, active means well fitted curve in the direction sought with a large enough effect in the repeat runs; inconclusive means weak or mixed curves; inactive means no such curve, though single readings can be large; an effect the other way counts as inactive or inconclusive.
On the % scale 0 is the no-effect control and ±100 the full control effect.

`O=C(O)c1cc(=O)c2ccccc2o1`: the Potency result in assay [1], in assay [2], in assay [4], in assay [5], in assay [6] and in [7] was “inactive” each time. Also, the Potency result in assay [8], in assay [9], in [10], in assay [11], in assay [12] and in assay [13] was “inactive” each time. For the same molecule, the Potency result in [14], in assay [15], in assay [16], in [17] and in [18] was “inactive” in each case. The max response in assay [3] was 1.84%.

As to `CC(C(=O)O)c1ccc2c(c1)[nH]c1ccc(Cl)cc12` (centres undefined), the Potency entry in assay [1], in assay [2], in [19], in assay [4], in assay [5] and in assay [6] was “inactive” in each case. Further, the Potency entry in [7], in [8], in assay [20], in [10], in [11] and in assay [12] was “inactive” each time. Moreover, the Potency result in [13], in assay [14], in assay [15], in assay [16], in assay [17] and in assay [18] was “inactive” throughout.

Turning to `O[C@@H]([C@H](O)[C@H](O)CBr)[C@H](O)CBr`, the Potency entry in [1], in assay [2], in assay [19], in assay [4], in assay [6] and in assay [7] was “inactive” throughout. The Potency result in assay [8], in assay [9], in [20], in assay [10], in [11] and in assay [12] was “inactive” in each case. In addition, the Potency entry in [13], in [14], in [15], in assay [16], in assay [17] and in assay [18] was “inactive” in each case.

With `CCN1C(=O)c2ccccc2C1Nc1ccc(OCCN2CCCCC2)cc1` (centres undefined), the Potency entry in assay [1], in [19], in assay [4], in assay [5], in [6] and in [7] was “inactive” in each case. In addition, the Potency result in assay [8], in assay [9], in assay [10], in [11], in assay [12] and in [13] was “inactive” in each case. Also, the Potency entry in assay [16], in assay [17] and in assay [18] was “inactive” each time. Besides, the Potency in assay [2] is 4.77 µM (active); in assay [14] it was 4.77 µM (active); in [15], 3.79 µM (active).

Consider `CC1(C)CCC[C@]2(C)[C@H]3CC(=O)O[C@]3(C)CC[C@@H]12`, for which the Potency in [1] and in assay [4] was 49 µM (active) each time. Besides, the Potency entry in [2], in assay [19], in assay [5], in assay [6], in [7] and in assay [8] was “inactive” throughout. Also, the Potency entry in assay [9], in assay [10], in [11], in assay [12], in assay [13] and in assay [14] was “inactive” each time. The Potency result in assay [15], in [17] and in [18] was “inactive” throughout.

Turning to `CCCCN(CCCC)CC(O)c1cc(Cl)cc2c1-c1ccc(Cl)cc1/C2=C/c1ccc(Cl)cc1` (centres undefined), the Potency result in [1], in assay [2], in assay [4], in assay [9], in assay [10] and in [12] was “inactive” throughout. In addition, the Potency result in assay [14], in [15], in [16] and in [17] was “inactive” throughout. The max response in assay [3] is -17.2%. The Potency in [5] was 21.3 µM (active); in assay [7], 23.9 µM (active); in assay [8], 23.9 µM (active); in assay [11] it was 23.9 µM (active); in [18], 13.4 µM (active).

For the molecule `CCCCCCC1CCCC(=O)O1` (centres undefined), the Potency entry in [1], in assay [2], in [4], in [6], in assay [7] and in [8] was “inactive” throughout. Moreover, the Potency result in assay [9], in assay [20], in assay [10], in [11], in [13] and in assay [14] was “inactive” in each case. Moreover, the Potency result in [15], in [16], in assay [17] and in assay [18] was “inactive” in each case. For the same molecule, in assay [3], the max response was 3.13%.

For the molecule `[Cl][Pt-2]([Cl])([Cl])[Cl]`, the Potency entry in [1], in assay [19], in [4], in assay [5], in [6] and in assay [7] was “inactive” each time. Moreover, the Potency entry in assay [8], in assay [9], in assay [20], in assay [10], in [11] and in assay [12] was “inactive” each time. The Potency entry in assay [13], in assay [15], in assay [16], in assay [17] and in [18] was “inactive” each time.

`c1ccc(C(O[C@@H]2CCCN(CCc3ccc4c(c3)OCO4)C2)c2ccccc2)cc1`: the Potency result in [1], in [19], in [4], in [5], in [6] and in [7] was “inactive” each time. Besides, the Potency result in [9], in assay [20], in assay [10], in assay [12], in assay [13] and in [16] was “inactive” each time. In addition, the Potency entry in assay [17] and in assay [18] was “inactive” each time.

For the molecule `CCCCCCCC/C=C\CCCCCCCCN`, the Potency was 23.9 µM (active) in [1]; 21.3 µM (active) in [2]; 21.3 µM (active) in assay [4]; 23.9 µM (active) in [20]; 23.9 µM (active) in assay [12]; 23.9 µM (active) in assay [13]. Besides, the Potency was 21.3 µM (active) in assay [14], 23.9 µM (active) in [15] and 23.9 µM (active) in [16]. In addition, the Potency result in assay [10] and in assay [17] was “inactive” in each case.
